A549 tox-1: A549 cytotoxicity, counter-screen for Nrf2 inhibitors | A549 ARE-Fluc cells, CellTiter-Fluor viability, 18-24 h | AID 504648 | 0.16% of 390,000 active | Potency, µM (series often up to 46 µM), most hits filed as inhibitors
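A549 ARE-Fluc cells in 5% FBS OPTI-MEM, 5000 cells/well, rested 2 h then exposed to compounds in concentration-response for 18-24 h at 37 °C. Viability by CellTiter-Fluor fluorescence (Ex 405/Em 525) after 30 min; luciferase luminescence (BugLite, 15 min, RT) read afterwards.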
Nrf2 activator: Nrf2 pathway activation; AREc32 ARE-luciferase reporter (MCF7-derived line), luminescence, 24 h; Potency, µM (highest dose often 46.1 µM), hits mostly activators; 0.31% of 410,000 active; AID 624171; further: nearly all actives have a fitted effect of over 65% in size
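Cells of the AREc32 ARE-luciferase line are plated in OPTI-MEM containing 5% FBS and left overnight at 37 deg C. Compounds are pinned in, incubation continues 24 hr, and firefly luciferase signal is then measured.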
TCR act: activates T cell receptor signaling; primary human leukocytes, anti-CD3, IL-2 HTRF, 48 h; Potency, µM (series often up to 9.22 µM), usual class: activators; 330,000 tested, under 10 active; AID 504894
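HTRF read-out of IL-2 secretion: europium cryptate donor excited at 320nm, d2 acceptor emission at 665nm. Cells were primary human leukocytes incubated 48 hr with compounds and a-CD3 beads, supplying TCR signal only.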
Nrf2 inh: inhibitors of Nrf2 signaling; Potency, µM (series often up to 46 µM), actives largely listed as inhibitors; 2.1% of 360,000 active; A549 ARE-Fluc reporter, luciferase luminescence, 18-24 h; further: nearly all actives have a fitted effect of over 60% in size
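Reporter: ARE-Fluc in A549. Exposure: 18-24 h, 37 °C, 5% CO2, 5% FBS OPTI-MEM. Readouts: fluorescent cytotoxicity (CellTiter-Fluor), then luminescent Nrf2 signal after BugLite.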
AT treatment: potential ataxia-telangiectasia treatment; F2112 A-T fibroblasts, KAP-1 phosphorylation AlphaLISA; neocarzinostatin DNA damage 30 min before lysis; Potency, µM (highest dose often 57.5 µM), usual class: activators; 0.19% of 320,000 active; AID 485349; further: nearly all actives have a fitted effect of over 45% in size
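ATM-like activity read as KAP-1 phosphorylation via AlphaLISA donor/acceptor antibody pairs after lysis and 6 hr at 25C. Cells were ATM-null patient fibroblasts (F2112, hTERT), dosed 60 min, then exposed to the DSB inducer NCS for 30 min.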
CCT modulator: modulators of cytosolic chaperonin (CCT/TRiC) activity | purified chaperonin ATPase assay, HTRF ADP detection, 30 min | 0.3% of 360,000 active | activity change, % (test concentration not listed), hits read low; in the data active means activity change below about -30%
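We incubate TRiC, 40 or 20 nM final, with library compounds at 76 uM and 10 uM ATP for 30 min at 37 °C. ADP formed is detected with Transcreener HTRF reagents after 30 min at room temperature.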
FLuc enzyme inh: firefly luciferase inhibition, Nrf2 hit validation. shares compounds with Nrf2 inh. purified firefly luciferase, luminescence inhibition. Potency, µM (highest dose often 57.5 µM), actives largely listed as inhibitors. 4% of 1,400 active; further: nearly all actives have a fitted effect of over 65% in size
Target sequence (P08659 whole entry, looked up): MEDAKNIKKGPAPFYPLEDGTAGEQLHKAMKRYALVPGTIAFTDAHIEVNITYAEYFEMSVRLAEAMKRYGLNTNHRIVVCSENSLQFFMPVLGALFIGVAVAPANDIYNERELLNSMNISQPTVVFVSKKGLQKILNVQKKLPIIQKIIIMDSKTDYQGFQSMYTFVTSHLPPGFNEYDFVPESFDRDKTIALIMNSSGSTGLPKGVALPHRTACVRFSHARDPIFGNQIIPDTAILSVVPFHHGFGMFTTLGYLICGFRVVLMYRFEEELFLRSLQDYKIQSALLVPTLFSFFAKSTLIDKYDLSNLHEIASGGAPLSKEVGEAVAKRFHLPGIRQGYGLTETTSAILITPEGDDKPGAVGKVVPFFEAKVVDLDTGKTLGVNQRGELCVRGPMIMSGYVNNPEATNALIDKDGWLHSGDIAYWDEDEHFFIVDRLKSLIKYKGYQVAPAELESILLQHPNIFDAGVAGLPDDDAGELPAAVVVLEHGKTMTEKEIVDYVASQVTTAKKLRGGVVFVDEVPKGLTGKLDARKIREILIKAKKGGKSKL
A549 tox-2: toxic to A549 ARE-Fluc cells in Nrf2 counterscreen | shares compounds with Nrf2 inh | A549 ARE-Fluc cells, cytotoxicity counterscreen | Potency, µM (titrated, usually from 46.1 µM), usual class: inhibitors | 2% of 1,400 active | AID 720523;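 further: cells exposed to compounds for 18 to 24 hours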
Nrf2 ARE inh: reduces Nrf2 ARE reporter signal in A549 cells; 74% of 1,400 active; Potency, µM (series often up to 46.1 µM), actives largely listed as inhibitors; shares compounds with Nrf2 inh; A549 ARE-firefly luciferase reporter, luminescence; further: nearly all actives have a fitted effect of over 65% in size
Large screens that a line does not name were inactive (follow-up assays come after a bar, where shown); ! = repeats disagree. In the library only some 2.6% were active in any assay of this set; here they are far more common. Unless noted, the call rests on the fitted dose curve; in most records, active means well fitted curve in the direction sought with a large enough effect; inconclusive means small, poorly fitted or top-dose-only effect, or another doubt; inactive means no such curve, though single readings can be large; an effect the other way counts as inactive or inconclusive.

Cn1c(-c2ccccn2)[n+](C)c2ccccc21	Nrf2 inh 5.17µM | FLuc enzyme inh inactive | A549 tox-2 inactive | Nrf2 ARE inh 10.3µM
CN(C)c1ccnc(Oc2ccc(Cl)cc2)c1C#N	none
COc1ccc(OC(=O)C(C)N2C(=O)c3ccccc3C2=O)cc1 (stereo not given)	none
COc1ccc(CNC(=O)c2cc3c(C)nc4ccccc4c3o2)c(OC)c1	Nrf2 inh 5.17µM | FLuc enzyme inh inactive | A549 tox-2 inactive
COc1cc(CN(C)c2ncnc3sccc23)ccc1OC(F)F	Nrf2 inh 9.2µM | FLuc enzyme inh inactive | A549 tox-2 inactive | Nrf2 ARE inh 8.2µM
Nn1c(-c2ccc(F)cc2)nc2ccccc2c1=O	none
CC(C)Cn1c(C(C)C)nc([N+](=O)[O-])c1S(=O)(=O)c1ccc(F)cc1	A549 tox-1 inconclusive, Nrf2 activator 22.4µM, Nrf2 inh 9.2µM | FLuc enzyme inh inactive | A549 tox-2 inactive | Nrf2 ARE inh inactive
CC(=O)c1ccc(NC(=O)c2ccc3c(=O)n4c(nc3c2)CCCCC4)cc1	none
CCNc1nc(NC(C)(C)C)nc(N2CCCC2)n1	A549 tox-1 inconclusive
CCOC(=O)[C@@H]1[C@H]2COc3cc(OC)ccc3[C@@H]2N2C(=O)N(c3ccc(C(F)(F)F)cc3)C(=O)[C@]12C	none
CC(C)CCCCCCCCCCCCC(=O)NCC(=O)NC1C(O)C(O)C(Nc2ncnc3nc[nH]c23)OC1C(O)CO (stereo not given)	A549 tox-1 0.731µM, Nrf2 inh 0.058µM (no result: AT treatment) | FLuc enzyme inh inactive | A549 tox-2 inconclusive | Nrf2 ARE inh 0.013µM
Nc1ccc(/C=C/c2nccc3ccccc23)cc1	none (no result: A549 tox-1, Nrf2 activator, TCR act, Nrf2 inh, AT treatment, CCT modulator) | FLuc enzyme inh 2.69µM | A549 tox-2 inactive | Nrf2 ARE inh inconclusive
COc1ccc(-c2nc3ccc(NC(=O)CO)cc3c(=O)n2Cc2cccc(Cl)c2)cc1COc1ccc(NC(C)=O)cc1	Nrf2 inh inconclusive (no result: Nrf2 activator, TCR act, AT treatment, CCT modulator)
Nc1ccc(Oc2ccccc2-c2ccccc2)cc1	Nrf2 inh 9.2µM (no result: AT treatment) | FLuc enzyme inh inconclusive | A549 tox-2 inactive | Nrf2 ARE inh 8.2µM
CCc1cc2c(cc3c(=O)n(CC(=O)NC4CCC(C)CC4)ncn32)s1 (stereo not given)	none (no result: TCR act, AT treatment, CCT modulator)
CC(=O)c1ccc(N2CCN(S(=O)(=O)c3ccc4c(c3)CC(C)N4C(=O)C3CC3)CC2)cc1 (stereo not given)	Nrf2 inh 5.8µM | FLuc enzyme inh inactive | A549 tox-2 inactive | Nrf2 ARE inh 3.66µM
CN(C)c1ccc(/C=C/c2cc(/C=C/c3ccc(N(C)C)cc3)c3ccccc3n2)cc1	none (no result: A549 tox-1, Nrf2 activator, TCR act, Nrf2 inh, AT treatment, CCT modulator) | FLuc enzyme inh 0.169µM | A549 tox-2 inactive | Nrf2 ARE inh 0.581µM
Cc1ccnc(NC(=O)CCCOc2cc(=O)n(C)c3ccccc23)c1	A549 tox-1 inconclusive, Nrf2 inh 4.11µM | FLuc enzyme inh inactive | A549 tox-2 inconclusive | Nrf2 ARE inh 5.8µM
Cc1cc(C)cc(C(=O)Nc2ccc(-c3cn4cccnc4n3)cc2)c1	Nrf2 inh 9.2µM (no result: TCR act, AT treatment, CCT modulator) | FLuc enzyme inh inactive | A549 tox-2 inactive | Nrf2 ARE inh inconclusive
C/C=C1\COC(C(=O)NCCOCCO)(C(F)(F)F)C=C1C=C1CCCCC1 (stereo not given)	none (no result: Nrf2 activator, TCR act, AT treatment, CCT modulator)
COc1ccc(CC(=O)Nc2ccncc2Cl)cc1	Nrf2 inh 5.17µM | FLuc enzyme inh inactive | A549 tox-2 inactive | Nrf2 ARE inh inconclusive
CCOC(=O)c1ccccc1NC(=O)CSc1ccc(-c2cccs2)nn1	Nrf2 inh inconclusive (no result: TCR act, AT treatment, CCT modulator)
C=CCn1c(O)c(N=NC(=S)Nc2ccccc2F)c2ccccc21	A549 tox-1 inconclusive, Nrf2 inh inconclusive
c1ccc(C2=NN(c3ccccc3)CC2)cc1	Nrf2 inh inconclusive
Cc1c(P(=S)(c2ccccc2)c2ccccc2)c2ccccc2n1Cc1ccccc1	none (no result: Nrf2 activator, TCR act, AT treatment, CCT modulator)
Cc1ccc(N2C(=O)[C@@H]3[C@H](C2=O)C2CCCN2[C@@H]3C(=O)c2ccccc2)cc1 (stereo not given in full)	Nrf2 activator inconclusive
N#Cc1nc(N2CCCCC2)nc(N2CCCCC2)n1	Nrf2 inh 2.06µM (no result: Nrf2 activator, TCR act, AT treatment, CCT modulator) | FLuc enzyme inh inactive | A549 tox-2 inactive | Nrf2 ARE inh 5.17µM
O=C(Nc1ccc(F)cc1)c1cc(S(=O)(=O)N2CCCCC2)cs1	Nrf2 inh 8.2µM | FLuc enzyme inh inactive | A549 tox-2 inactive | Nrf2 ARE inh 7.31µM
COc1cc(OC)c(/C=C/c2nccc3ccccc23)c(OC)c1	none (not shown: A549 tox-1, Nrf2 activator, TCR act, Nrf2 inh, AT treatment, CCT modulator) | FLuc enzyme inh 7.57µM | A549 tox-2 inactive
CCc1ccc(NC(=O)c2ccc(Cn3nc(N4CCN(c5ccccc5)CC4)ccc3=O)o2)cc1	A549 tox-1 inconclusive, Nrf2 inh 5.17µM (no result: TCR act, AT treatment, CCT modulator) | FLuc enzyme inh inconclusive | A549 tox-2 inactive | Nrf2 ARE inh 6.51µM
COc1ccc(-c2csc(NC(=O)C3CCN(c4ncnc5sc(C)c(C)c45)CC3)n2)cc1OC	Nrf2 inh 4.11µM | FLuc enzyme inh inactive | A549 tox-2 inactive | Nrf2 ARE inh 6.51µM
COC(=O)c1c(NC(NC(=O)C(C)(C)C)C(Cl)(Cl)Cl)sc2c1CCC2 (stereo not given)	Nrf2 inh inconclusive
Cn1c(-c2ccc3ccccc3n2)[n+](C)c2ccccc21	Nrf2 inh inconclusive
O=C(NCc1ccco1)c1nc2c(nnn2Cc2ccccc2Cl)c(=O)[nH]1	A549 tox-1 inconclusive, Nrf2 inh 4.61µM | FLuc enzyme inh inactive | A549 tox-2 inconclusive | Nrf2 ARE inh 6.51µM
Cc1ccc(NS(=O)(=O)c2cccc(Cl)c2)cc1C	none (no result: Nrf2 activator, TCR act, AT treatment, CCT modulator)
CN(C)c1ccc(/C=C/c2cccc3cc4ccccc4nc23)cc1	none (no result: A549 tox-1, Nrf2 activator, TCR act, Nrf2 inh, AT treatment, CCT modulator) | FLuc enzyme inh 19µM | A549 tox-2 inconclusive | Nrf2 ARE inh 1.64µM

High-throughput results from PubChem BioAssay.
